About 83,000 compounds went through this panel and 20% of them were active in at least one assay; those are over-represented in the sample as a whole.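 The test compound was applied at a single concentration to cells in 96-well plates for 48 hours, and percent growth was recorded.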 The source made the active and inactive calls. Rule for the calls: active = growth percent below 10; inactive = the rest.
These compounds were tested on HL-60(TB) leukemia (assay: NCI-60 one-dose screen, 48 h (100 = growth as untreated, 0 = no growth, -100 = all killed)). Conditions: 10 µM unless noted.

Structure (SMILES) | growth
O=C1c2ccccc2-c2nccc3cc(Cl)nc1c23 | 1.84% (active)
Cc1cccc(NC(=O)Cn2cc(CN3CCN(c4ccnc5cc(Cl)ccc45)CC3)nn2)c1 | 89.1% (inactive)
N#C/C(=C\c1ccc(-c2cccc(C(F)(F)F)c2)o1)c1ccccc1 | 96.2% (inactive)
C/C(=N\NC(=O)C(C)SC(C)C(=O)N/N=C(\C)c1cccnc1)c1cccnc1 (configuration not stated) | 77.1% (inactive)
CCOC(=O)C(C#N)C1CCCCC1 (configuration not stated) | 67.5% (inactive)
CCCNS(=O)(=O)c1ccc(Cl)cc1 | 105% (inactive)
O=C1CC2C=CCN2C=C1NC(=O)C1CCCCC1 (configuration not stated) | 101% (inactive)
COc1ccc2nc(-c3ccc(Cl)cc3)cc(-c3nnc(SC/C(=N\O)c4ccccc4)n3-c3ccccc3)c2c1 | 55.4% (inactive)
CCOC(=O)C/C(C)=N\NC(=O)c1ccncc1 | 99.4% (inactive)
CCN(CC)CCCCNc1ccc(NCCCCN(CC)CC)c2c1C(=O)c1ccccc1C2=O | 70% (inactive)
Cc1cc(NCCCNc2ccnc3cc(Cl)ccc23)nc(N2CCN(C)CC2)n1 | 15.7% (inactive)
CN(C)c1ccc(/C=N\NC(=O)c2ccc3nc(-c4ccc(Cl)cc4)[nH]c3c2)cc1 | 37.4% (inactive)

Reference: PubChem BioAssay (NCI)
